# Laboratory results: PubChem BioAssay
# For some assays here: Measured potencies and affinities stand elsewhere. Calls of active or inactive are those of the source. Unless noted, no rule for the calls is given here.
# Assays:
# [1] = target: Cell division control protein 42 homolog (Homo sapiens) (UniProt P60953); assay: activated mutant Cdc42 GTP-binding inhibitors, dose response, biochemical, multiplex bead flow cytometry, Bodipy-FL-GTP (AID 1333;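 active = fitted half-maximal concentration within the tested dose range, moderate curve steepness, a statistically real signal drop, and little compound fluorescence or tag-binding interference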)
# [2] = target: Cell division control protein 42 homolog (Homo sapiens) (UniProt P60953); assay: wildtype Cdc42 GTP-binding inhibitors, dose response, biochemical, multiplex bead flow cytometry, Bodipy-FL-GTP (AID 1334;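 active = fitted half-maximal concentration within the tested range, moderate curve steepness, significant signal drop, and little compound fluorescence or bead-linkage interference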); conditions: bead-based flow cytometry, Bodipy-FL-GTP binding to GST-Cdc42; at 100 µM (top of the series) unless noted
# [3] = target: GTPase HRas (Homo sapiens) (UniProt P01112); assay: inhibitors of GTP binding to wildtype Ras, dose response, biochemical, multiplex bead flow cytometry (AID 1335;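 active = fitted half-maximal concentration within 10 nM to 100 µM, steepness 0.5 to 2, significant signal drop, low assay interference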); conditions: bead-based flow cytometry, Bodipy-GTP binding to GST-Ras; at 100 µM (top of the series) unless noted
# [4] = test system: Ras-related protein Rab-7a (dog), GTP binding; assay: Rab7 GTP binding inhibitors, potency, dose response, biochemical, wildtype, multiplex bead flow cytometry (AID 1336)
# [5] = target: Ras-related C3 botulinum toxin substrate 1 (Homo sapiens) (UniProt P63000); assay: wildtype Rac1 GTP binding inhibitors, dose response, biochemical, multiplex bead flow cytometry (AID 1340;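 active = dose curve with midpoint inside tested range, moderate steepness, plateau gap beyond fit error, low compound glow and bead-link interference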); conditions: GST-Rac1 beads, Bodipy-FL-GTP binding; at 100 µM (top of the series) unless noted
# [6] = target: GTPase HRas (Homo sapiens) (UniProt P01112); assay: activated Ras mutant GTP binding inhibitors, dose response, biochemical, multiplex bead flow cytometry (AID 1341;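 active = dose-response curve with midpoint inside the tested range, moderate steepness, significant amplitude and little compound fluorescence or bead-attachment interference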;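 also: GST-tagged constitutively activated Ras mutant immobilized on beads and multiplexed with other GTPases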)
# Cell division control protein 42 homolog (Homo sapiens), sequence (P60953 whole entry, looked up): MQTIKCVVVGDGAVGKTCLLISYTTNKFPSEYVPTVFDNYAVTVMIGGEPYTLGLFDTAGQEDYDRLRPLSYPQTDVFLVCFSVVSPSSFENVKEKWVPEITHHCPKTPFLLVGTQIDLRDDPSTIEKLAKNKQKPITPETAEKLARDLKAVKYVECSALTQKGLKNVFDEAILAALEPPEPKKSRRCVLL
# GTPase HRas (Homo sapiens), sequence (P01112 whole entry, looked up): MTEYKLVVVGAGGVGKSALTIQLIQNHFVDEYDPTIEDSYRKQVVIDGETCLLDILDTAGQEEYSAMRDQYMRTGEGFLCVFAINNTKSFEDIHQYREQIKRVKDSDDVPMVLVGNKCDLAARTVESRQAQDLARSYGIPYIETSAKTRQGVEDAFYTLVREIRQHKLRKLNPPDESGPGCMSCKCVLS
SMILES,outcome [1],"fluorescence, percent of control (lower = inhibition) [2]","GTP binding, percent of control [3]",outcome [4],"GTP binding signal, raw median fluorescence (lower = inhibition) (MCF (arbitrary fluorescence units)) [5]",outcome [6]
CCCN(CC1CC1)C(=S)Nc1ccc(Oc2ccccc2)cc1,inactive,26.1%,81.4%,inactive,258,inactive
Cc1ccccc1CSCc1ccc(C(=O)O)o1,inactive,61.3%,89.8%,inactive,30.2,inactive
CCc1ccc(NC(=O)c2cc3c(C)nc4ccccc4c3o2)cc1,inactive,51.4%,93.2%,inactive,261,inactive
CCOc1cccc(-c2nn3c(-c4ccco4)nnc3s2)c1,inactive,32.7%,71.3%,inactive,164,inactive
Cc1cc(OCc2ccc(C(=O)O)o2)ccc1Cl,inactive,57.7%,85.2%,inactive,31.8,inactive
O=C(Nc1ccc2nc(-c3cccs3)[nH]c2c1)c1cccs1,inactive,30.4%,68.4%,inactive,184,inactive
O=C(O)c1ccc(CNCc2cccc(Cl)c2)s1,inactive,61.3%,85.1%,inactive,32.6,inactive
Cc1n[nH]c(=S)c2nn(-c3ccccc3F)c(C)c12,inactive,48.5%,62.5%,inactive,179,inactive
O=S(=O)(Cc1ccccc1)c1ccccc1-c1nnc(-c2ccccc2)o1,inactive,89.9%,166%,inactive,188,inactive
O=C(Cn1nc2ccccc2n1)N/N=C/c1cc([N+](=O)[O-])ccc1O,inactive,23.8%,54.9%,inactive,109,inactive
Cc1nc2c(ccc3nc(NC(=O)c4ccc(S(=O)(=O)N(C)C)cc4)sc32)s1,inactive,79.8%,151%,inactive,159,inactive
COc1ccc(CC(=O)Nc2ccc(S(=O)(=O)NC(C)C)cc2)cc1,inactive,51.9%,66.7%,inactive,0,inactive
CCOC(=O)Cn1nnnc1C(CC)N(Cc1cccs1)Cc1cc2cc(C)ccc2[nH]c1=O (stereo unspecified),inactive,96.4%,186%,inactive,194,inactive
Cc1nnc(-n2ncc(C#N)c2N)c2nn(-c3cccc(Cl)c3)c(C)c12,inactive,62.8%,76.8%,inactive,198,inactive
CCOC(=O)C1=NN(c2ccc(C)cc2)CC1C(=O)OC (stereo unspecified),inactive,41.5%,86.3%,inactive,244,inactive
Cc1cc(Cl)ccc1OCC(=O)OCC(=O)Nc1ccc(F)c([N+](=O)[O-])c1,inactive,53%,70.9%,inactive,0,inactive
COc1ccc(-n2cc(-c3ccccc3)c3c(=O)[nH]cnc32)cc1,inactive,39.1%,84.4%,inactive,327,inactive
O=c1c2ccccc2nc2ccc(NCc3cccs3)nn12,inactive,33.1%,76.2%,inactive,195,inactive
CCNC(=S)N=Nc1c(O)[nH]c2ccc([N+](=O)[O-])cc12,inactive,32.4%,72.3%,inactive,141,inactive
COc1cc(/C=N\NC(=O)CNC(=O)C2COc3ccccc3O2)ccc1O (stereo unspecified),inactive,51.5%,62.3%,inactive,191,inactive

SMILES,outcome [1],"fluorescence, percent of control (lower = inhibition) [2]","GTP binding, percent of control [3]",outcome [4],"GTP binding signal, raw median fluorescence (lower = inhibition) (MCF (arbitrary fluorescence units)) [5]",outcome [6]
COc1ccc(-c2cc(C(F)(F)F)c3c(n2)sc2c(O)cc(=O)[nH]c23)c(OC)c1,inactive,38.1%,76.3%,inactive,162,inactive
CC(=O)OC(C(=O)NC1CCCCC1)c1ccc(Cl)c(Cl)c1 (stereo unspecified),inactive,39.6%,88.7%,inactive,310,inactive
O=C(O)COc1ccccc1/C=N/NC(=O)c1cc(-c2ccc(F)cc2)nc2ccccc12,inactive,30.7%,80.5%,inactive,177,inactive
CN(C)CCN(C(=O)c1ccc(N2C(=O)CCC2=O)cc1)c1nc2cc3c(cc2s1)OCO3,inactive,35.7%,79.3%,inactive,261,inactive
CN(/N=C/c1cccnc1)C1=NS(=O)(=O)c2ccccc21,inactive,36.2%,50.7%,inactive,137,inactive
CCN(CC)c1ccc(/C=C(/C#N)c2nc3ccc(C)cc3[nH]2)c(OC(C)C)c1,inactive,96.1%,108%,inactive,264,inactive
COc1ccc(O)c(CN2CCN(CCc3ccccc3)C(CCO)C2)c1 (stereo unspecified),inactive,37.3%,84.3%,inactive,273,inactive
Cc1ccc(-n2c(=O)[nH]c3c(oc4ccccc43)c2=O)cc1,inactive,34.8%,78.7%,inactive,332,inactive
Cc1cc(=O)[nH]c2c(N=Nc3ccc(O)cc3)c(N)nn12,inactive,31.3%,69.7%,inactive,161,inactive
COc1ccc(OC)c(S(=O)(=O)Nc2ccc(O)c(Sc3ncn[nH]3)c2)c1,inactive,48.6%,65.1%,inactive,189,inactive
COc1ccc(C(=O)c2c(O)cc(-c3ccc(OC)cc3)oc2=O)cc1,inactive,52.9%,70.9%,inactive,249,
COc1ccc(CC(=O)Nc2ccc(C(=O)Nc3nccs3)cc2)cc1OC,inactive,36.7%,75.2%,inactive,163,inactive
COC(=O)c1c(N2C(=O)[C@H]3[C@@H](C2=O)[C@]2(C(=O)Nc4c2ccc(C)c4C)N2CCC[C@@H]32)sc(C)c1C,inactive,55.3%,71.4%,inactive,0,inactive
CC(C)Cc1csc(NC(=O)c2ccccc2Cl)c1C(=O)O,inactive,29.8%,74.3%,inactive,214,
COc1ccc(-c2c3c(nc4sc5c(=O)[nH]c(C)nc5c24)CCC3)cc1,inactive,38.2%,49.1%,inactive,153,inactive
COc1cc(/C=C2/C(C)=C(C#N)c3nc(N)c(C#N)c(C)c32)ccc1OCC(=O)O,inactive,25.9%,62%,inactive,161,inactive
CC(=O)c1c(C)[nH]c(C(=O)N2CCc3ccccc3C2)c1C,inactive,107%,192%,inactive,,
CCCOC(=O)c1c(NC(=O)CCC(=O)O)sc2c1CCCCC2,inactive,32.9%,79%,inactive,282,inactive
COc1ccc2nc(/C(C#N)=C\c3ccc(C(=O)O)cc3)[nH]c2c1,inactive,31.4%,72.6%,inactive,189,inactive
Cc1cc(C)cc(C(=O)N(NC(=O)Nc2ccc(Cl)cc2)C(C)(C)C)c1,inactive,94.9%,150%,inactive,186,inactive

SMILES,outcome [1],"fluorescence, percent of control (lower = inhibition) [2]","GTP binding, percent of control [3]",outcome [4],"GTP binding signal, raw median fluorescence (lower = inhibition) (MCF (arbitrary fluorescence units)) [5]",outcome [6]
COc1cc(/C=N\NC(=O)c2ccc(Cn3nc([N+](=O)[O-])c(Cl)c3C)o2)ccc1O,inactive,29.9%,82%,inactive,107,inactive
CNc1ncc(C(=O)c2ccc(Br)cc2)s1,inactive,37.3%,85.2%,inactive,277,inactive
O=S(=O)(Cc1ccc(Cl)cc1)c1ccccc1-c1nnc(-c2ccccc2)o1,inactive,104%,196%,inactive,207,inactive
Cc1nc(-c2ccccc2)sc1C(=O)NN,inactive,39.4%,82.3%,inactive,248,inactive
Cc1ccc(C)c(NC(=S)NNC(=O)c2cc3c(s2)CCC(C)C3)c1 (stereo unspecified),inactive,49.9%,67.1%,inactive,176,inactive
Cn1nnnc1Sc1ncnc2scc(-c3ccc(F)cc3)c12,inactive,52.2%,64.5%,inactive,210,inactive
COc1cc(C(=O)OCC(=O)Nc2ccc3c(c2)OC(F)(F)O3)ccc1OCc1c(C)noc1C,inactive,52.4%,53.9%,inactive,186,inactive
Cc1ccc(NCC(=O)c2ccccc2)cc1Cl,inactive,36.3%,80.6%,inactive,256,inactive
COCc1cc(C)nc(N/N=C/c2ccc(-c3ccc(C(=O)O)c(Cl)c3)o2)c1C#N,inactive,30.6%,74.4%,inactive,180,inactive
Nc1c(C(=O)C2CC2)sc2nc(-c3cccs3)cc(C(F)(F)F)c12,inactive,495%,441%,inactive,468,inactive
COc1cccc(/C=N/Nc2nn3cnnc3c3ccccc23)c1,inactive,36.5%,47.3%,inactive,120,inactive
O=C(O)CCCCCNS(=O)(=O)c1cccc2c1C(=O)c1ccccc1C2=O,inactive,32.5%,45.9%,inactive,0,inactive
NC1=NC(=O)/C(=C/c2cn(CCC(=O)O)nc2-c2ccc(Cl)cc2)S1,inactive,18.2%,42.4%,inactive,65.5,inactive
CC(C)CCn1c(CN2CCN(Cc3ccccc3)CC2)nc2c1c(=O)n(C)c(=O)n2C,inactive,89.2%,165%,inactive,178,inactive
COc1ccc(C(=O)O)c(OCc2c(C)cccc2C)c1,inactive,59%,208%,inactive,55.5,inactive
Cc1cc(NS(=O)(=O)c2ccc(Nc3nc(-c4sc(N)nc4C)cs3)cc2)no1,inactive,23.8%,58.3%,inactive,122,inactive
Cc1ccc2c(c1)c1nnc(SCC(=O)Nc3cccc(Cl)c3C)nc1n2CC(=O)O,inactive,35.2%,80.1%,inactive,245,inactive
COc1ccc(NC(=O)CSc2ccc3nnc(-c4cccnc4)n3n2)c(OC)c1,inactive,37.4%,72.3%,inactive,165,inactive
O=c1c2ccccc2nc2c3ccccc3c(NCCO)nn12,inactive,27.1%,65%,inactive,165,inactive
Cc1ccc(-n2c3nc(=O)[nH]c(=O)c-3cc3cc([N+](=O)[O-])ccc32)cc1,inactive,34.4%,71%,inactive,103,inactive
